Laboratory results reported in paper PMC12136788.
Positions count from the first letter of the chain named. Whole data set: some 24,000 sequences, median “enrichment r” near 0.99, cut for the highest 2% near 3.7. The full list was thinned out, with the highest values kept by preference.

T1: UNK ZnF1-3 (human, UniProt Q9C0B0 31-174)
T1 sequence: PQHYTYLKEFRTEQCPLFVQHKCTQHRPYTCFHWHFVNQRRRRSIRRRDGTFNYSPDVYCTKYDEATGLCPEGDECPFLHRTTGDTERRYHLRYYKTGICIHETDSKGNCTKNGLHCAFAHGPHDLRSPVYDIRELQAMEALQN

B1: chr2:232320318:232320319:-_ENSG00000115053_ENST00000322723|hu_hu|hu_hu_hu_mus_True|28_78 (ssRNA)
RNA: GGGAGUUCUACAGUCCGACGAUCACUAUUAAAGUCUACAAAACCAAACCCUUUGGAGGACCCAGUUUCCCGAUCAGUGACUAUUCUUGCACGAACAGAGCCCUCAAAUGACUCCUUUAAGGUCUCUUCAGUGGUAUCCUCAGACAACAGAGGAUUGAGCAUCA
B2: chr13:100518589:100518590:+_ENSG00000125246_ENST00000339105|hu_hu|FALSE|FALSE (ssRNA)
RNA: GGGAGUUCUACAGUCCGACGAUCUUCUCGUGACUGUCUAAGCAGCCCAGCUCCAUCUCGAAAGUCAAUGUACACCAGAUCUAUGGCUUGGAGACCAAAGGCUUUCGCUAUGACAACAAUCUUUUGCCGGGCGUAGAGAAUAUCCAACAGAGGAUUGAGCAUCA
B3: chr17:60770872:60770873:+_ENSG00000011028_ENST00000303375|hu_hu|hu_hu_hu_mus_True|58_88 (ssRNA)
RNA: GGGAGUUCUACAGUCCGACGAUCUCUUUAAAAAAAAAAAAAAAAAGUUUAAAAACAAUAGCACAUUUCGAGAAUCAUCAACUACAGUAGAGGGUCCGCUUUGAGUUUUUGUUCACAUCGUCCUGCACUGGGACACGGGGACUGCAACAGAGGAUUGAGCAUCA
B4: chr17:60770872:60770873:+_ENSG00000011028_ENST00000303375|hu_hu|hu_hu_hu_mus_True|58_58 (ssRNA)
RNA: B3 RNA with U47A, U48C, U49A, A52C, C55U
B5: chr17:60770872:60770873:+_ENSG00000011028_ENST00000303375|hu_hu|hu_hu_hu_mus_True|1_58 (ssRNA)
RNA: GGGAGUUCUACAGUCCGACGAUCUCUUUAAAAAAAAAAAAAAAAAGACAAACAAUAAUAGCACAUUUCGAGAAUCAUCAACUACAGUAGAGGGUCCGCUUUGAGUUUUUGUUCACAUCGUCCUGCACUGGGACACGACCAGGACAACAGAGGAUUGAGCAUCA
B6: chr22:38882006:38882007:-_ENSG00000100201_ENST00000396821|hu_hu|FALSE|FALSE (ssRNA)
RNA: GGGAGUUCUACAGUCCGACGAUCAGGAGGAGGAGGGGGAGGAGGAGGAGGGUAUUGGUAGGCAGUCUGCCCCAUGUAACCUAUCAUAUUGGUAGCUCCCGGAGGCUGUGCAAACUGUUGUGACAUCAGUGGCUGUGGCUGCUGCAACAGAGGAUUGAGCAUCA
B7: chr10:28872372:28872373:+_ENSG00000095787_ENST00000354911|hu_mus|FALSE|FALSE (ssRNA)
RNA: GGGAGUUCUACAGUCCGACGAUCUGCAUCUGAAGUUUUGCUUGGAUUAUUGCUUGGAUUAGAAGAAUGUGAAUUUGAACUAUGAAGUGCACUGUGGUUGUGUGAGUUUUCUUGUGGAGAGUAACUGGUCCCACCGUCCCUUUCCAACAGAGGAUUGAGCAUCA
B8: chr19:8913615:8913616:-_ENSMUSG00000071658_ENSMUST00000096259|mus_hu|mus_mus_mus_hu_False|18_108 (ssRNA)
RNA: GGGAGUUCUACAGUCCGACGAUCAGGGGGGCACCAACUUCUGCCUGAAAUGGGUGCCCCACCCAGUAGGGAGUUGCAGCUGAAAGUAUCUGAUGCAGAAGCAGUGACUAUACGAAAGGUCACUAGAGGGGAGGGCCAGGCCAGCAACAGAGGAUUGAGCAUCA
B9: 49433355_49433581_8031_CDS_ENSG00000167548_ENST00000301067|human|control|control (ssRNA)
RNA: GGGAGUUCUACAGUCCGACGAUCGCGCUGGAUCUGCUGCCGAAUCAGCAGCUCUCGUAGUCGCUGGCGCUGCCGUUGCUUCUCCAGCUCUGUUUGGCUAAGGCCGGACAUGCCUGGGUCCUGGGUACCUGGGAGUUCAGCUGUCAACAGAGGAUUGAGCAUCA
B10: chr15:11317090:11317091:-_ENSMUSG00000022241_ENSMUST00000022849|mus_mus|FALSE|FALSE (ssRNA)
RNA: GGGAGUUCUACAGUCCGACGAUCUUCUGUGAGGAUGGCAAUCAUUCUUUCCACCGACCCCAGGAUGGCUCUGUGAACAAUCACUGGCCUUUUCUUAUCAUCGCCAUCGUGGCUGACGUAAGUAAGGUUAAACCUGAUGGGCAACAACAGAGGAUUGAGCAUCA
B11: 133533018_133533138_1595_3pUTR_ENSG00000113575_ENST00000481195|human|control|control (ssRNA)
RNA: GGGAGUUCUACAGUCCGACGAUCUAGAAGGGAGGCCUUGGUAAUUAUUUUUAAAAAUGUUCAUUAAGCUCCAAUGAUUGUUUGCUGCUAUCCUUAUCUACAGUCAUGCUGAGUAAAGCUAUAGCUAAAUGGAAGUUAAAUUGUCAACAGAGGAUUGAGCAUCA
B12: chr4:87735950:87735951:+_ENSG00000163629_ENST00000511467|hu_hu|FALSE|FALSE (ssRNA)
RNA: GGGAGUUCUACAGUCCGACGAUCCUCACCAUGUCCUUGUAACAAUGUCUGCUAUCAUCAAAUGCUGCCUUUAAUCAUCCCUAAGAUCUGCAUUGUUUGGUUAGUGUUAAAAUUUUGUAAAUAAUUAUCAUAGGUUAAAGUAGCCAACAGAGGAUUGAGCAUCA
B13: chr7:66561770:66561771:+_ENSMUSG00000025326_ENSMUST00000107537|mus_mus|motif|central (ssRNA)
RNA: GGGAGUUCUACAGUCCGACGAUCUUAGCAUUACAGUAAAUAAGAGCUCUGUCUCAACUACUACAAGAAAGAAAAUAAUCCGGAGACAUCCUUUUCCCCUUCCAAUGAUUUGAAAGCUACCAUUAUCCCCUGCCAAUUAAAAUCCAACAGAGGAUUGAGCAUCA
B14: chr4:87735950:87735951:+_ENSG00000163629_ENST00000511467|hu_hu|motif|central (ssRNA)
RNA: B12 RNA with U81G, A82G
B15: chr19:60011576:60011577:-_ENSMUSG00000040022_ENSMUST00000171986|mus_hu|FALSE|FALSE (ssRNA)
RNA: GGGAGUUCUACAGUCCGACGAUCUUUUGCUGUAAAUGGAUUGGUUGACUCAUAAUCAAAAUAGUCCUGGCGAUUUUCACUAAAUGCAUUAGGUGAUUUCAAGUCACAAGGGCUAUCAGAUCCCCCAUUGUUAAGUUUAUCAGACAACAGAGGAUUGAGCAUCA
B16: chr20:57609950:57609951:-_ENSG00000101166_ENST00000355937|hu_mus|FALSE|FALSE (ssRNA)
RNA: GGGAGUUCUACAGUCCGACGAUCGAUCUUUUGUUUAGAUCAAAAGUCACAGCCUUACCCCACCUCAUUAAAAAAAAAGAUCUACCUAAAAUAAUUGUGUCUUUUAAAUAACAAAUAAUAUGAUGCCAGCUUGAGAGUCCUGGACAACAGAGGAUUGAGCAUCA
B17: chr7:106631192:106631193:-_ENSMUSG00000030744_ENSMUST00000032998|mus_mus|motif|central (ssRNA)
RNA: GGGAGUUCUACAGUCCGACGAUCCUUCAGCCAGCUCCCGAGUGAGAAAUUCAUUCAGCUCAGCUUUGAAGAUGCCAUCAGCGGCAAACUUCCUCUUCUUGGAAAUCUGCACCGCCAUCUUGCAGCCGCGCGCCGCUGAAAGGACAACAGAGGAUUGAGCAUCA
B18: chr7:72463354:72463355:-_ENSMUSG00000030516_ENSMUST00000102592|mus_hu|FALSE|FALSE (ssRNA)
RNA: GGGAGUUCUACAGUCCGACGAUCUAACUUCCUGGCACUUUUCCGAGAUUCUGGACAUAACCUCAUUCUCAUUGUUUUUACUCCUUGCUUAGAAUCAGGGUUAAGAAAUACAACAAUUGGAUACCACUGGGCAUAGUUAAGACGCAACAGAGGAUUGAGCAUCA
B19: 22200820_22267049_921_CDS_ENSMUSG00000039197_ENSMUST00000045376|mouse|control|control (ssRNA)
RNA: GGGAGUUCUACAGUCCGACGAUCUUGAGACAGAAAGCCUCCAACAAAUGCAUCUCCAGCUCCAUUGGUGUCAAUGAUCUCUUCCUGGUUUUGAUCCAAGACAGGAAAAGCAGUGACAUCAUUCUCUGCAGCCACUAUGGUGUCCAACAGAGGAUUGAGCAUCA
B20: chr17:56552419:56552420:-_ENSMUSG00000013236_ENSMUST00000086828|mus_mus|mus_mus_mus_hu_False|68_78 (ssRNA)
RNA: GGGAGUUCUACAGUCCGACGAUCAAAAAAUACACUAUUUAAAAAAAAUGAAAUGUCAGAAAAAGAAAAAAAAUAUAGAGUUUUAAAAGAAAGCUGGAUUCUGGUCCCAGCCCAGUGUCCCCAGGCUGCAGAGCGGGGAGGAGCCAACAGAGGAUUGAGCAUCA
B21: chr17:56552419:56552420:-_ENSMUSG00000013236_ENSMUST00000086828|mus_mus|mus_mus_mus_hu_False|8_68 (ssRNA)
RNA: GGGAGUUCUACAGUCCGACGAUCAAAAAAUACACUAUUUAAAAAAAAUGAAAUGUCACGGGAUACAAAAAAAUAUAGAGUUUUAAAAGAAAGCUGGAUUCUGGUCCCAGCCCAGUGUCCCCAGGCUGAGUGCGGAAGAGGAGCCAACAGAGGAUUGAGCAUCA
B22: chr17:56552419:56552420:-_ENSMUSG00000013236_ENSMUST00000086828|mus_mus|mus_mus_mus_hu_False|68_98 (ssRNA)
RNA: B20 RNA with U38A, U39A, G58C, A59G, A60G, A61G, A63U, G64A, A65C
B23: chr17:56552419:56552420:-_ENSMUSG00000013236_ENSMUST00000086828|mus_mus|mus_mus_mus_hu_False|38_68 (ssRNA)
RNA: GGGAGUUCUACAGUCCGACGAUCAAAAAAUACACUAUUUAAAAAAAAUGAAAUGUCACGGGAUACAAAAAAAUAUAGAGUUUUAAAAGAAAGCUGGAAAAAAAAUGCAGCCCAGUGUCCCCAGGCUGCAGAGCGGGGAGGAGCCAACAGAGGAUUGAGCAUCA

The binders below were run against T1, UNK ZnF1-3 (assay: nsRBNS (natural sequence RNA bind-n-seq); RBNS binding buffer (assumed for nsRBNS): 25 mM Tris pH 7.5, 150 mM KCl, 3 mM MgCl2, 0.01% Triton X-100, 500 ug/ml BSA, 20 U/ml SUPERase-In, 4 C; UNK is unkempt and MSI1 is Musashi-1; names of the RNAs are library labels; protein concentration not given here; high values mean tight binding).

Binder	binding signal [enrichment R]
B1	0.596
B2	0.61
B3	4.59
B4	4.08
B5	3.08
B6	1.56
B7	1.04
B8	0.986
B9	0.484
B10	1.43
B11	1.37
B12	3.93
B13	1.63
B14	5.3
B15	0.505
B16	2.8
B17	0.767
B18	1.13
B19	0.736
B20	10.9
B21	6.22
B22	9.31
B23	10.8
